“And” between values parts separate entries of the source, which are not always exact repeats. Equal values may be shown once. Records with an inconclusive call do not appear. Where a call stands in place of a potency, no number is given. The source made the active and inactive calls. Calls follow the shape of the dose curve; as a rule, active = well fitted cell-killing curve with a large enough effect in the repeat runs; inconclusive = weak or mixed curves, or effect the other way; inactive = no such curve, though single readings can be large or run the other way.
experiment: qHTS assay to identify small molecule agonists of the RXR signaling pathway - cell viability counter screen (AID 1159529); conditions: RXR-alpha-bla HEK293T viability, CellTiter-Glo, 16 h; series mostly up to 76.8 µM; also: nearly all actives have a fitted effect of over 50% in size
Source text: National Center for Advancing Translational Sciences [NCATS]
NIH Chemical Genomics Center [NCGC]
U.S. Environmental Protection Agency [EPA]
National Institutes of Environmental Health Sciences [NIEHS]
National Toxicology Program [NTP]
U.S. Food and Drug Administration [FDA]
The Retinoid X receptor (RXR), a nuclear hormone receptor expressed in liver, spleen, placenta, epidermis, central nervous system. These receptors are able to form homo and heterodimers with other nuclear receptors and due to this heterodimerizing ability, RXR functions as master regulators producing diverse physiological effects. Three subtypes of RXR exist; alpha, beta and gamma. Retinoid X receptor alpha (RXR-alpha) has potential roles in metabolic signaling pathways, skin alopecia, dermal cysts, cardiac development, insulin sensitization etc. Therefore screening environmental chemicals on RXR-alpha signaling can be used for the studies focused on such therapeutic applications. For quantification of RXR-alpha ligands signaling, GeneBLAzer RXR alpha-UAS-bla HEK 293T (Life Technologies, Carlsbad, CA) cells containing a beta-lactamase reporter-gene under control of Retinoid X receptor-alpha response element were used to screen Tox21 10K library. The cytotoxicity of the Tox21 compound library against the RXR-alpha HEK 293T cell line was tested in parallel by measuring cell viability using CellTiter-Glo assay (Promega Corporation, Madison, WI) in the same wells.
Tox21 Assay Protocol Summary:
RXR-alpha HEK 293T cells were dispensed at 2,000 cells/6 uL of assay medium containing 2% charcoal-stripped FBS using a Multidrop Combi (ThermoFisher Scientific, Waltham, MA) dispenser. The assay was performed in black wall/clear-bottom 1536-well plates (Greiner Bio-One North America Inc. Monroe, NC). Tetraoctyl ammonium bromide was used as a positive control in the cytotoxicity screen. After the assay plates were incubated at 37 C and 5% CO2 for 5 hr, 23 nL of compounds dissolved in DMSO, positive control or DMSO only were transferred to the assay plate by a Pintool station (Kalypsys, San Diego, CA). The assay plates were incubated at 37 C and 5% CO2 for 16 hr. One uL of LiveBLAzer B/G FRET substrate (Life Technologies) was added using a Flying Reagent Dispenser (FRD) (Aurora Discovery, San Diego, CA) and the plates were incubated at room temperature for 2 hr. Fluorescence intensity (405 nm excitation, 460/530 nm emission) was measured using an Envision plate reader (PerkinElmer, Shelton, CT). For cytotoxicity, 4 uL/well of CellTiter-Glo reagent was added into the assay plates using an FRD. After 30 min incubation at room temperature, the luminescence intensity was measured using a ViewLux plate reader (PerkinElmer).
Potency is read from the fitted curve at half-maximal effect.

SMILES | Potency
COC(=O)CS | inactive
C=CC(=O)OCC1CC2CC1C1CCC(COC(=O)C=C)C21 (stereo not given) | 43.6 µM (active)
O=C(CCc1ccc(O)cc1)c1c(O)cc(O)cc1O | inactive
CC(C)=CC(=O)C=C(C)C | inactive
COc1ccccc1N1CCN(CC(O)COc2cccc3ccccc23)CC1 (stereo not given) | 12 µM (active)
NC1[C@H]2CN(c3nc4c(cc3F)c(=O)c(C(=O)O)cn4-c3ccc(F)cc3F)C[C@@H]12 (stereo not given in full) | inactive
C[C@@H]1CN(CCCn2c3ccccc3c3ccccc32)C[C@H](C)N1 | 23.9 µM (active)
O=C1c2ccccc2C(=O)c2c(O)c(O)cc(O)c21 | inactive
COc1ccc(OC(=O)N(CC(=O)O)Cc2ccc(OCCc3nc(-c4ccccc4)oc3C)cc2)cc1 | inactive
Cc1ccccc1N=C(N)Nc1ccccc1C | inactive
O=C(Nc1cccc2c(=O)cc(-c3nn[nH]n3)oc12)c1ccc(OCCCCc2ccccc2)cc1 | inactive
N#[N+]c1ccc2c(S(=O)(=O)[O-])cccc2c1O | inactive
CCOc1ccccc1O[C@H](c1ccccc1)[C@H]1CNCCO1 | inactive
C[C@H]1c2cccc(O)c2C(O)=C2C(=O)[C@]3(O)C(O)=C(C(N)=O)C(=O)[C@@H](N(C)C)[C@@H]3[C@@H](O)[C@@H]21 | inactive
CCCCCCCC/C=C\CCCCCCCCCCCC(=O)O | inactive
NC(=O)c1ccncc1 | inactive
CC(C)C(O)(c1ccc(OC(F)(F)F)cc1)c1cncnc1 (stereo not given) | inactive
O=C(/C=C/c1ccc(O)c(O)c1)O[C@@H]1C[C@@](OC(=O)/C=C/c2ccc(O)c(O)c2)(C(=O)O)C[C@@H](O)[C@@H]1O | inactive
CCCCCCCCCCC(=O)O | inactive
Cc1cscn1 | inactive

SMILES | Potency
CC(=O)OCCN(CCOC(C)=O)c1ccc(N=Nc2ccc([N+](=O)[O-])cc2C#N)cc1 | inactive
CCCCN(CCCC)C(C(N)=O)c1ccc(OC)cc1 (stereo not given) | inactive
COC(=O)C1=C(C)NC(C)=C(C(=O)O[C@@H]2CCCN(Cc3ccccc3)C2)[C@@H]1c1cccc([N+](=O)[O-])c1 | inactive
C=C(C)CCCC(C)CCO (stereo not given) | inactive
C=CC(=O)[O-].C=CC(=O)[O-].[Zn+2] | inactive
CC1CC(C)C(=O)C1=O (stereo not given) | inactive
Cc1ccccc1S | inactive
CC1(C)S[C@@H]2[C@H](NC(=O)C(c3ccccc3)S(=O)(=O)O)C(=O)N2[C@H]1C(=O)O (stereo not given in full) | inactive
CC(C)C[C@H](NC(=O)[C@H](CCc1ccccc1)NC(=O)CN1CCOCC1)C(=O)N[C@@H](Cc1ccccc1)C(=O)N[C@@H](CC(C)C)C(=O)[C@@]1(C)CO1 | inactive
C/C=C/C=C/C=O | inactive
CC=C(Cl)Cl | inactive
CC1=C(CC=O)C(C)(C)CCC1 | inactive
CCCCCCCCCCCCCCN(CCO)CCO | 21.9 µM (active)
C[C@]12CC[C@@H]3c4ccc(O)cc4CC[C@H]3[C@@H]1CC[C@@H]2OC(=O)CCC1CCCC1 | 49 µM (active) and 26.8 µM (active)
COc1ccccc1NC(=O)c1cc2ccccc2cc1O | inactive
CC(=O)Oc1ccc([N+](=O)[O-])cc1CCl | inactive
c1cc(N(CC2CO2)CC2CO2)ccc1Cc1ccc(N(CC2CO2)CC2CO2)cc1 (stereo not given) | inactive
C=C(C)C(=O)OCCCCCCCCCCCCC | inactive
COC(=O)[C@H]1[C@H]2C[C@@H]3c4[nH]c5cc(OC)ccc5c4CCN3C[C@H]2C[C@@H](OC(=O)/C=C/c2ccc(O)c(OC)c2)[C@@H]1OC | inactive
CCOC(=O)c1ccc(I)cc1 | inactive

— PubChem BioAssay (Tox21)
